# Entries with a potency or affinity are not part of this list. Activity calls are given as the source filed them.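 Rule for the calls: active = viability loss whose fitted half-maximal concentration is at most twice the top valid tested dose; inconclusive = flat curve with 30 to 70% loss, or poor fit; inactive = the rest.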
# Assay: viability loss in HepG2 liver cells – cell-based, ATP luminescence, cherry-pick, set 6, cytotoxicity control, dose response (AID 1053125);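 note: negative values mean loss of viability signal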
# Conditions: ATP luminescence (CellTiter-Glo), 72 h; series mostly up to 26 µM; activity change, negative = cytotoxicity: at the top concentration
row,Structure (SMILES),"activity change, negative = cytotoxicity"
1,CN1CCc2c(sc(NC(=O)Cc3ccccc3)c2C#N)C1,-7.87% (inactive)
2,COC(=O)C1=CN(Cc2ccc(OC)c(OC)c2)C=C(C(=O)OC)C1c1cccc(F)c1,-1.56% (inactive)
3,Cc1cc(OC(=O)c2ccccc2Cl)ccc1N1C(=O)CCC1=O,58.8% (inactive)
4,CCNC(=O)c1cc2c(=O)n3cccc(C)c3nc2n(Cc2ccc(C)cc2)c1=N,-17.9% (inactive)
5,COCCN1C=C(C(=O)OC)C(c2ccc(Cl)cc2)C(C(=O)OC)=C1,-14.3% (inactive)
6,CC(C)(C)c1csc(N/N=C/c2ccc(O)cc2)n1,41.1% (inactive)
7,CCCOc1ccc(NC(=O)c2c(-c3ccccc3)noc2C)cc1,-6.96% (inactive)
8,CCCN1CCc2c(sc(NC(=O)C3CCN(S(=O)(=O)c4cccs4)CC3)c2C(N)=O)C1,-10.9% (inactive)
9,CN1c2ccc(Cl)cc2C(=O)NC1C1CC=CCC1 (stereo not given),-1.75% (inactive)
10,COc1ccccc1/C=N/Nc1nc(C)cc(=O)[nH]1,-7.23% (inactive)
11,Cn1c2ccccc2c(=O)c2ccc(F)cc21,-4.04% (inactive)
12,Cc1c(C(=O)NCc2ccc(Cl)c(Cl)c2)sc(=O)n1Cc1cccc(F)c1,-9.25% (inactive)
13,Cc1cccn2c(=O)c3cc(C(=O)NCCN4CCOCC4)c(=N)n(CCc4ccccc4)c3nc12,1.54% (inactive)
14,CCCN1CCN(C(=O)c2ccc(CS(=O)c3ccc(Br)cc3)o2)CC1 (stereo not given),4.12% (inactive)
15,COCCNC(=O)c1cc2c(=O)n3cccc(C)c3nc2n(Cc2ccncc2)c1=N,-8.89% (inactive)
16,O=[N+]([O-])c1cccc(Nc2c3ccccc3nc3ccccc23)c1,-17.4% (inactive)
17,Cc1nc2ccccc2c2oc(C(=O)NCCCN3CCC(C)CC3)cc12,-12.2% (inactive)
18,CCCn1c(=N)c(S(=O)(=O)c2ccccc2)cc2c(=O)n3ccccc3nc21,-9.82% (inactive)

row,Structure (SMILES),"activity change, negative = cytotoxicity"
1,CSc1ccc(Cn2c(C)c(C(=O)NCc3cccc(Cl)c3)sc2=O)cc1,-16% (inactive)
2,Cc1ccc2nc3c(cc(S(=O)(=O)c4ccccc4)c(=N)n3Cc3ccco3)c(=O)n2c1,-15.1% (inactive)
3,Cn1cnc(S(=O)(=O)Nc2ccc(OC(F)(F)F)cc2)c1,-6% (inactive)
4,CCOc1ccccc1N=c1oc2cc(O)ccc2cc1C(=O)NCC1CCCO1 (stereo not given),-13% (inactive)
5,CCN1C=C(C(=O)OC)C(c2cccc(OC)c2OC)C(C(=O)OC)=C1,3.47% (inactive)
6,CSc1ccc(Cn2c(C)c(C(=O)NCCC#N)sc2=O)cc1,-4.93% (inactive)
7,CCC(=O)N1C(C(=O)NCc2ccc(OC)cc2)CSC1c1ccc(OC)cc1 (stereo not given),-8.23% (inactive)
8,O=C(Cn1ccc([N+](=O)[O-])n1)N1CCCCCC1,-2.07% (inactive)
9,CCOc1ccc2nc(NCCCNS(=O)(=O)c3ccc(C)cc3)c(C#N)cc2c1,-1.54% (inactive)
10,CCC(C)n1c(=N)c(C#N)cc2c(=O)n3cc(C)ccc3nc21 (stereo not given),5.59% (inactive)
11,O=C(COC(=O)c1cc(S(=O)(=O)N2CCCCC2)ccc1N1CCOCC1)c1ccccc1Cl,-11.1% (inactive)
12,COc1c(Cl)cc(-c2noc(C)c2C(=O)NCc2ccc3c(c2)OCO3)cc1Cl,-5.56% (inactive)
13,CC1CCN(S(=O)(=O)N2CCC(C(=O)NC3CCCC3)CC2)CC1,-3.91% (inactive)
14,N=c1oc2cc(O)ccc2cc1C(=O)Nc1nc2ccccc2s1,-0.66% (inactive)
15,Cc1nc2ccc(S(=O)(=O)Nc3ccc(-c4nc5cccnc5s4)cc3)cc2s1,6.75% (inactive)
16,CC(C)c1ccc(/C=C2\Oc3c(ccc(O)c3CN3CCN(C)CC3)C2=O)cc1,3.11% (inactive)
17,O=C(O)c1ccc(-c2ccc(/C=C3\NC(=O)N(Cc4ccc(Cl)cc4)C3=O)o2)cc1,9.07% (inactive)

# Reference: PubChem BioAssay AID1053125 (Broad Institute, 2014)
